# Laboratory results: PubChem BioAssay (Tox21)
# Unmarked numbers belong to inactive results. Activity calls are given as the source filed them. Calls come from the whole dose curve; as a rule, active = well fitted curve in the direction sought with a large enough effect in the repeat runs; inconclusive = weak or mixed curves; inactive = flat fitted curve, though single readings scatter.
# Assay: qHTS assay to test for compound auto fluorescence at 590 nm (red) in HEK293 cells (AID 720679)
# Settings: red autofluorescence 540/590 nm; series mostly up to 91.3 µM; fluorescence, % of fluorescent control: at the top concentration
# Procedure, shortened: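 Intensity at 540nm excitation and 590nm emission is reported as Rose Bengal sodium-equivalent autofluorescence. Measurements followed overnight exposure (37C, 5% CO2) of HEK293 cells, 2,000 per well, to 23 nL compound.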
# % is set by controls: 0 for no effect and ±100 for the full control effect.
SMILES,"fluorescence, % of fluorescent control",outcome
COc1nc(C)nc(NC(=O)NS(=O)(=O)c2ccccc2OCCCl)n1,-0.227%,–
CCCCNC(=S)NCCCC,0.189%,–
CC(C)(C)c1cccc(O)c1,-0.0175%,–
O=C1CCC(C2CCCCC2)CC1,-0.761%,–
COC(=O)c1ccc2cc(C(=O)OC)ccc2c1,0.496% [at 18.6 µM],–
CCCc1c2oc(C(=O)O)cc(=O)c2cc2c(=O)cc(C(=O)O)n(CC)c12,0.0938% [at 46 µM],–
CC(CNC1CCCCC1)OC(=O)c1ccccc1 (stereo unspecified),0.178% [at 18.6 µM],–
CC(C)OC(C)C,0.389% [at 95.7 µM],–
O=C(C(Cl)Cl)N1CCOC12CCCCC2,0.0525%,–
CCCCCCCCCC#N,-0.402%,–
C[C@@H](N)C(=O)O,0.031% [at 46 µM],–
O=C1N(c2ccccc2)c2ccccc2C1(Cc1ccncc1)Cc1ccncc1,0.114% [at 46 µM],–
C=CCc1cc(OC)c(O)c(C(=O)NCCO)c1,0.0285% [at 46 µM],–
CCc1cc(Cl)c(OC)c(C(=O)NC[C@@H]2CCCN2CC)c1O,–,inactive
CCC(=O)O[C@]1(C(=O)SCF)[C@H](C)C[C@H]2[C@@H]3C[C@H](F)C4=CC(=O)C=C[C@]4(C)[C@@]3(F)[C@@H](O)C[C@@]21C,-0.0536% [at 18.6 µM],–
NNS(=O)(=O)c1ccc(Oc2ccc(S(=O)(=O)NN)cc2)cc1,0.0155%,–
CN(CC1(C)CCCO1)S(=O)(=O)c1ccc(Cl)c(S(N)(=O)=O)c1 (stereo unspecified),0.0105% [at 46 µM],–
CCCCCOc1ccc(C2SC(=O)NC2=O)cc1OCC (stereo unspecified),0.421% [at 46 µM],–
CCCCNCCCC,0.0566%,–
CCC1(C)NC(=O)NC1=O (stereo unspecified),0.421%,–
CCOC(=O)C1CC(=O)C(=C(O)C2CC2)C(=O)C1 (stereo unspecified),-0.0059%,–
O=c1[nH]cnc2c1ncn2[C@@H]1O[C@H](CO)[C@@H](O)[C@H]1O,0.0652% [at 46 µM],–
Cc1cc(NS(=O)(=O)c2ccc(N)cc2)nc(C)n1,-0.177% [at 46 µM],–
CC(C)CCCCCCc1ccc(OCCOCCO)cc1,-0.872% [at 95.7 µM],–
CC1(C)S[C@@H]2[C@H](NC(=O)C(C(=O)O)c3ccccc3)C(=O)N2[C@H]1C(=O)O (stereo partly specified),-0.0375% [at 46 µM],–
CCCCCCCCOC(=O)CCCCCCCCC(=O)OCCCCCCCC,0.171%,–
O=C1C=CC(=O)O1,0.482% [at 95.7 µM],–

# Assay: qHTS assay to test for compound auto fluorescence at 535 nm (green) in HEK293 cells (AID 720680)
# Settings: green autofluorescence 485/535 nm; series mostly up to 91.3 µM; fluorescence, % of fluorescein: at the top concentration
SMILES,"fluorescence, % of fluorescein",outcome
COc1nc(C)nc(NC(=O)NS(=O)(=O)c2ccccc2OCCCl)n1,-0.131%,–
CCCCNC(=S)NCCCC,0.0449%,–
CC(C)(C)c1cccc(O)c1,-0.0106%,–
O=C1CCC(C2CCCCC2)CC1,0.0537%,–
COC(=O)c1ccc2cc(C(=O)OC)ccc2c1,-0.0047% [at 18.6 µM],–
CCCc1c2oc(C(=O)O)cc(=O)c2cc2c(=O)cc(C(=O)O)n(CC)c12,-0.0555% [at 46 µM],–
CC(C)OC(C)C,0.0078% [at 95.7 µM],–
OCCN(CCO)c1ccccc1,0.0536%,–
O=C(C(Cl)Cl)N1CCOC12CCCCC2,0.0124%,–
CCCCCCCCCC#N,-0.0859%,–
CCOC(=O)C(Br)c1ccccc1 (stereo unspecified),0.0261%,–
C[C@@H](N)C(=O)O,-0.0147% [at 46 µM],–
O=C1N(c2ccccc2)c2ccccc2C1(Cc1ccncc1)Cc1ccncc1,-0.0494% [at 46 µM],–
Cc1ccsc1C(=CCCN1CCC[C@@H](C(=O)O)C1)c1sccc1C,-0.0097% [at 46 µM],–
C=CCc1cc(OC)c(O)c(C(=O)NCCO)c1,-0.189% [at 46 µM],–
CCc1cc(Cl)c(OC)c(C(=O)NC[C@@H]2CCCN2CC)c1O,–,inactive
CCC(=O)O[C@]1(C(=O)SCF)[C@H](C)C[C@H]2[C@@H]3C[C@H](F)C4=CC(=O)C=C[C@]4(C)[C@@]3(F)[C@@H](O)C[C@@]21C,0.0173% [at 18.6 µM],–
CN(CC1(C)CCCO1)S(=O)(=O)c1ccc(Cl)c(S(N)(=O)=O)c1 (stereo unspecified),-0.0543% [at 46 µM],–
CCCCNCCCC,0.013%,–
CC(C)c1ccccc1,-0.0741% [at 95.7 µM],–
CC/C=C\CCOC(=O)C(C)C,0.027%,–
CCC1(C)NC(=O)NC1=O (stereo unspecified),-0.0349%,–
Cc1cc(S(=O)(=O)O)c(N)cc1Cl,-0.187%,–
COc1cc(N)c(Cl)cc1C(=O)NC1CCN(Cc2ccccc2)CC1,0.0161% [at 18.6 µM],–
CCOC(=O)C1CC(=O)C(=C(O)C2CC2)C(=O)C1 (stereo unspecified),-0.0125%,–
O=S(=O)(O)C(F)(F)F,0.0295%,–
O=c1[nH]cnc2c1ncn2[C@@H]1O[C@H](CO)[C@@H](O)[C@H]1O,-0.11% [at 46 µM],–
CC1(C)S[C@@H]2[C@H](NC(=O)C(C(=O)O)c3ccccc3)C(=O)N2[C@H]1C(=O)O (stereo partly specified),-0.039% [at 46 µM],–
CCCCCCCCOC(=O)CCCCCCCCC(=O)OCCCCCCCC,0.0169%,–
O=C1C=CC(=O)O1,0.0806% [at 95.7 µM],–

# Assay: qHTS assay to test for compound auto fluorescence at 460 nm (blue) in HEK293 cell free culture (AID 720681)
# Settings: cell-free medium, autofluorescence 405/460 nm (blue); series mostly up to 91.3 µM; fluorescence, % of fluorescent control: at the top concentration
# Procedure, shortened: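 Blue fluorescence (Ex 405/Em 460 nm, triamterene-equivalent) was read immediately after pin transfer of compound or DMSO into medium (DMEM, 10% FBS) without cells.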
SMILES,"fluorescence, % of fluorescent control",outcome
COc1nc(C)nc(NC(=O)NS(=O)(=O)c2ccccc2OCCCl)n1,0.0773%,–
O=C1CCC(C2CCCCC2)CC1,0.0103%,–
COC(=O)c1ccc2cc(C(=O)OC)ccc2c1,-0.109% [at 18.6 µM],–
CCCc1c2oc(C(=O)O)cc(=O)c2cc2c(=O)cc(C(=O)O)n(CC)c12,0.382% [at 46 µM],–
CC(CNC1CCCCC1)OC(=O)c1ccccc1 (stereo unspecified),0.0629% [at 18.6 µM],–
CC(C)OC(C)C,0.0905% [at 95.7 µM],–
OCCN(CCO)c1ccccc1,0.208%,–
CCCCCCCCCC#N,-0.0491%,–
CCOC(=O)C(Br)c1ccccc1 (stereo unspecified),-0.151%,–
C[C@@H](N)C(=O)O,0.012% [at 46 µM],–
O=C1N(c2ccccc2)c2ccccc2C1(Cc1ccncc1)Cc1ccncc1,-0.0952% [at 46 µM],–
Cc1ccsc1C(=CCCN1CCC[C@@H](C(=O)O)C1)c1sccc1C,-0.0794% [at 46 µM],–
C=CCc1cc(OC)c(O)c(C(=O)NCCO)c1,0.0363% [at 46 µM],–
CCc1cc(Cl)c(OC)c(C(=O)NC[C@@H]2CCCN2CC)c1O,–,inactive
CCCCOc1cc(C(=O)NCCN(CC)CC)c2ccccc2n1,0.0819% [at 18.6 µM],–
CCC(=O)O[C@]1(C(=O)SCF)[C@H](C)C[C@H]2[C@@H]3C[C@H](F)C4=CC(=O)C=C[C@]4(C)[C@@]3(F)[C@@H](O)C[C@@]21C,0.0707% [at 18.6 µM],–
CCCCCOc1ccc(C2SC(=O)NC2=O)cc1OCC (stereo unspecified),-0.0086% [at 46 µM],–
CCCCNCCCC,0.558%,–
CC(C)c1ccccc1,-0.022% [at 95.7 µM],–
CC/C=C\CCOC(=O)C(C)C,0.0197%,–
Cc1cc(S(=O)(=O)O)c(N)cc1Cl,0.0408%,–
COc1cc(N)c(Cl)cc1C(=O)NC1CCN(Cc2ccccc2)CC1,-0.0892% [at 18.6 µM],–
CCOC(=O)C1CC(=O)C(=C(O)C2CC2)C(=O)C1 (stereo unspecified),-0.057%,–
O=S(=O)(O)C(F)(F)F,-0.0752%,–
O=c1[nH]cnc2c1ncn2[C@@H]1O[C@H](CO)[C@@H](O)[C@H]1O,-0.0793% [at 46 µM],–
Cc1cc(NS(=O)(=O)c2ccc(N)cc2)nc(C)n1,0.0562% [at 46 µM],–
CC1(C)S[C@@H]2[C@H](NC(=O)C(C(=O)O)c3ccccc3)C(=O)N2[C@H]1C(=O)O (stereo partly specified),-0.209% [at 46 µM],–
CCCCCCCCOC(=O)CCCCCCCCC(=O)OCCCCCCCC,-0.139%,–
O=C1C=CC(=O)O1,-0.0043% [at 95.7 µM],–
